Values joined by “and” are separate entries in the source; they are usually repeats but may differ in a detail not shown here. Equal values may be shown once. The campaign covered roughly 5,500 compounds. About 2,000 (36%) were called active. About 18% were inconclusive and are not listed. No stated cut-off is given here; in the data, active means normalized growth mostly below about 0.91 (no sharp cut-off); inconclusive means no clear call, values can overlap the other calls; inactive means mostly above about 0.92. Some of the results follow.
Assay: chemical genetic growth profiling, strain panel (AID 1159580);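 further: tested at 20 µM; growth read once vehicle control cultures reached saturation at 30 °C; 1 = growth at the plate median or of vehicle wells; lower values mean less growth of the strain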
Settings: S. cerevisiae deletion strains, growth OD

Measured: normalized growth

NC[C@H]1O[C@H](O[C@H]2[C@H](O)[C@@H](O[C@H]3O[C@H](CO)[C@@H](O)[C@H](N)[C@H]3O)[C@H](N)C[C@@H]2N)[C@H](N)[C@@H](O)[C@@H]1O
inactive: locus YAL021C, strain ccr4, active compounds read low 0.999 | locus YAL026C, strain drs2, active compounds read low 0.992 | locus YAL030W, strain snc1, active compounds read low 0.996 | locus YBL061C, strain skt5, active compounds read low 0.992 | locus YBR009C, strain hhf1, active compounds read low 1.03 | locus YBR021W, strain FUR4, active compounds read low 0.902 | locus YBR023C, strain chs3, active compounds read low 1 | locus YBR171W, strain sec66, active compounds read low 0.989 | locus YBR229C, strain ROT2, active compounds read low 0.995 | locus YBR231C, strain swc5, active compounds read low 0.997 | locus YBR279W, strain paf1, active compounds read low 0.993 | locus YCL011C, strain gbp2, active compounds read low 0.998 | locus YCL016C, strain dcc1, active compounds read low 1.01 | locus YCL029C, strain bik1, active compounds read low 0.977 | locus YCL061C, strain MRC1, active compounds read low 0.993 | locus YCL069W, strain vba3, active compounds read low 0.989 | locus YCR088W, strain abp1, active compounds read low 0.992 | locus YDL005C, strain med2, active compounds read low 0.992 | locus YDL035C, strain GPR1, active compounds read low 0.99 | locus YDL040C, strain nat1, active compounds read low 0.997 | locus YDL074C, strain BRE1, active compounds read low 0.955 | locus YDL101C, strain DUN1, active compounds read low 0.991 | locus YDL185W, strain tfp1, active compounds read low 0.95 | locus YDL192W, strain arf1, active compounds read low 1 | locus YDR001C, strain nth1, active compounds read low 0.989 | locus YDR069C, strain doa4, active compounds read low 0.99 | locus YDR101C, strain arx1, active compounds read low 0.943 | locus YDR137W, strain rgp1, active compounds read low 1.01 | locus YDR150W, strain NUM1, active compounds read low 0.98 | locus YDR159W, strain sac3, active compounds read low 0.983 | locus YDR162C, strain NBP2, active compounds read low 1.01 | locus YDR195W, strain ref2 0.937 | locus YDR297W, strain sur2, active compounds read low 0.986 | locus YDR318W, strain mcm21, active compounds read low 1 | locus YDR334W, strain swr1, active compounds read low 0.985 | locus YDR335W, strain msn5, active compounds read low 0.994 | locus YDR388W, active compounds read low 0.98 | locus YDR392W, strain spt3, active compounds read low 1.04 | locus YDR502C, strain sam2, active compounds read low 1.01 | locus YEL003W, strain gim4, active compounds read low 0.991 | locus YEL037C, strain rad23, active compounds read low 1 | locus YEL061C, strain CIN8 (second series), active compounds read low 0.982 | locus YEL061C, strain CIN8, active compounds read low 0.996 | locus YER015W, strain faa2, active compounds read low 1 | locus YER016W, strain bim1, active compounds read low 0.988 | locus YER110C, active compounds read low 0.957 | locus YER111C, strain swi4, active compounds read low 0.998 | locus YER155C, strain BEM2 (second series), active compounds read low 0.993 | locus YER155C, strain BEM2, active compounds read low 0.994 | locus YER167W, strain BCK2, active compounds read low 1 | locus YFR010W, strain ubp6, active compounds read low 0.987 | locus YGL078C, strain dbp3, active compounds read low 0.99 | locus YGL086W, strain mad1, active compounds read low 0.952 | locus YGL167C, strain pmr1, active compounds read low 1 | locus YGL173C, strain kem1, active compounds read low 0.99 | locus YGL227W, strain vid30, active compounds read low 0.984 | locus YGL240W, strain doc1, active compounds read low 0.985 | locus YGL248W, strain PDE1, active compounds read low 1.02 | locus YGL253W, strain hxk2, active compounds read low 0.993 | locus YGR078C, strain PAC10, active compounds read low 1.01 | locus YGR135W, strain pre9, active compounds read low 1.01 | locus YGR252W, strain gcn5, active compounds read low 1.18 | locus YHR013C, strain ard1, active compounds read low 1 | locus YHR027C, strain rpn1, active compounds read low 0.989 | locus YHR030C, strain SLT2, active compounds read low 0.978 and 1.08 | locus YHR079C, strain IRE1 (second series), active compounds read low 0.974 | locus YHR079C, strain IRE1, active compounds read low 1.07 | locus YHR094C, strain hxt1, active compounds read low 0.992 | locus YHR129C, strain ARP1, active compounds read low 0.997 | locus YHR142W, strain chs7, active compounds read low 0.991 | locus YHR200W, strain rpn10, active compounds read low 0.98 | locus YIL066C, strain RNR3, active compounds read low 0.99 | locus YIL073C, strain SPO22, active compounds read low 0.915 | locus YIL125W, strain kgd1, active compounds read low 0.974 | locus YIR030C, strain dcg1, active compounds read low 1 | locus YJL092W, strain hpr5, active compounds read low 0.986 | locus YJL095W, strain BCK1 (second series), active compounds read low 0.994 | locus YJL095W, strain BCK1, active compounds read low 1.04 and 1.07 | locus YJL115W, strain asf1, active compounds read low 0.988 | locus YJL129C, strain trk1, active compounds read low 0.988 | locus YJL134W, strain LCB3, active compounds read low 0.976 | locus YJL154C, strain vps35, active compounds read low 0.994 | locus YJL164C, strain tpk1, active compounds read low 1 | locus YJL166W, strain qcr8, active compounds read low 0.996 | locus YJL168C, strain set2, active compounds read low 0.984 | locus YJL187C, strain SWE1 (second series), active compounds read low 1.01 | locus YJR043C, strain POL32, active compounds read low 1.01 | locus YJR066W, strain TOR1, active compounds read low 1.02 | locus YKL009W, strain mrt4, active compounds read low 0.97 | locus YKL068W, active compounds read low 0.966 | locus YKL085W, strain MDH1 (second series), active compounds read low 0.993 | locus YKL085W, strain MDH1, active compounds read low 0.993 | locus YKL160W, strain elf1, active compounds read low 0.994 | locus YKR001C, strain vps1, active compounds read low 0.986 | locus YKR026C, strain gcn3, active compounds read low 0.984 | locus YKR091W, strain srl3, active compounds read low 0.983 | locus YLL001W, strain dnm1, active compounds read low 0.988 | locus YLL026W, active compounds read low 1 | locus YLL041C, strain sdh2, active compounds read low 1.01 | locus YLR027C, strain aat2, active compounds read low 0.999 | locus YLR039C, strain RIC1, active compounds read low 1.01 | locus YLR058C, strain SHM2, active compounds read low 0.999 | locus YLR102C, strain apc9, active compounds read low 0.973 | locus YLR113W, strain HOG1, active compounds read low 1.04 | locus YLR221C, strain rsa3, active compounds read low 0.997 | locus YLR258W, strain gsy2, active compounds read low 0.995 | locus YLR262C, strain YPT6 (second series), active compounds read low 1.02 | locus YLR262C, strain YPT6, active compounds read low 0.984 | locus YLR268W, strain sec22, active compounds read low 0.959 | locus YLR320W, strain mms22, active compounds read low 1 | locus YLR330W, strain CHS5, active compounds read low 0.984 | locus YLR342W, strain FKS1 (second series), active compounds read low 0.999 | locus YLR342W, strain FKS1, active compounds read low 0.988 | locus YLR357W, strain rsc2, active compounds read low 0.992 | locus YLR370C, strain arc18, active compounds read low 1.02 | locus YLR371W, strain rom2, active compounds read low 0.996 | locus YLR384C, strain iki3, active compounds read low 1.01 | locus YLR418C, strain cdc73, active compounds read low 1.06 | locus YML016C, strain PPZ1, active compounds read low 0.992 | locus YML032C, strain rad52, active compounds read low 1.04 | locus YML120C, strain ndi1, active compounds read low 0.994 | locus YML124C, strain tub3, active compounds read low 0.991 | locus YMR058W, strain fet3, active compounds read low 0.997 | locus YMR078C, strain ctf18, active compounds read low 1.01 | locus YMR125W, strain sto1, active compounds read low 1.01 | locus YMR129W, active compounds read low 0.99 | locus YMR205C, strain PFK2, active compounds read low 1 | locus YMR223W, strain ubp8, active compounds read low 1.02 | locus YMR231W, strain pep5, active compounds read low 0.997 | locus YMR263W, strain SAP30, active compounds read low 0.992 | locus YMR307W, strain GAS1, active compounds read low 1.16 | locus YNL067W, strain RPL9B, active compounds read low 1.01 | locus YNL071W, strain lat1, active compounds read low 0.998 | locus YNL183C, strain NPR1, active compounds read low 1.02 | locus YNL209W, strain ssb2, active compounds read low 0.992 | locus YNL233W, strain BNI4, active compounds read low 1.01 | locus YNL248C, strain rpa49, active compounds read low 1 | locus YNL250W, strain rad50, active compounds read low 0.96 | locus YNL271C, strain bni1, active compounds read low 0.997 | locus YNL298W, strain CLA4, active compounds read low 0.984 | locus YNL307C, strain MCK1, active compounds read low 0.981 | locus YNL322C, strain KRE1 (second series), active compounds read low 1 | locus YNR049C, strain mso1, active compounds read low 1.02 | locus YNR052C, strain pop2, active compounds read low 1 | locus YOL012C, strain htz1 1.19 | locus YOL147C, strain pex11, active compounds read low 0.989 | locus YOR001W, strain rrp6, active compounds read low 1.01 | locus YOR061W, strain CKA2, active compounds read low 1 | locus YOR069W, strain VPS5, active compounds read low 0.986 | locus YOR070C, strain gyp1, active compounds read low 1.01 | locus YOR080W, strain dia2, active compounds read low 1 | locus YOR083W, strain WHI5, active compounds read low 1.01 | locus YOR106W, strain vam3, active compounds read low 1.02 | locus YOR136W, strain idh2, active compounds read low 0.972 | locus YOR184W, strain ser1, active compounds read low 0.972 | locus YOR231W, strain MKK1, active compounds read low 1.04 | locus YOR265W, strain rbl2, active compounds read low 1 | locus YOR270C, strain vph1, active compounds read low 0.968 | locus YOR290C, strain snf2, active compounds read low 1 | locus YOR316C, strain cot1, active compounds read low 0.978 | locus YPL051W, strain arl3, active compounds read low 1 | locus YPL055C, strain LGE1, active compounds read low 1.01 | locus YPL078C, strain atp4, active compounds read low 1.02 | locus YPL106C, strain sse1, active compounds read low 1.01 | locus YPL240C, strain hsp82, active compounds read low 0.988 | locus YPL256C, strain CLN2, active compounds read low 1.08 | locus YPR119W, strain clb2, active compounds read low 0.993 | locus YPR141C, strain kar3, active compounds read low 0.982 | locus YPR163C, strain tif3, active compounds read low 0.998 | locus YPR167C, strain met16, active compounds read low 0.991 | strain wtn01, active compounds read low 0.948
